PubChem BioAssay AID720597 (Broad Institute, 2013)
Entries with a potency or affinity are not part of this list. Active and inactive are the calls of the source.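 How the source made its calls: active means fitted half-maximal dose no more than twice the top valid tested dose, for compounds that lower signal; inconclusive means fit invalid, or curve flat with activity between -70 and -30; inactive means potency past limit, curve flat within ±30, or signal increasing.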

Target: NAD-dependent protein deacylase sirtuin-5, mitochondrial (Homo sapiens) (UniProt Q9NXA8)
Experiment: SIRT5 deacylase inhibitors, dose response, biochemical, fluorescence imaging, cherry-pick, set 6 (AID 720597);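 further: lower AMC signal can also come from blocking the trypsin step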

Sequence of NAD-dependent protein deacylase sirtuin-5, mitochondrial (Homo sapiens) (Q9NXA8 whole entry, looked up): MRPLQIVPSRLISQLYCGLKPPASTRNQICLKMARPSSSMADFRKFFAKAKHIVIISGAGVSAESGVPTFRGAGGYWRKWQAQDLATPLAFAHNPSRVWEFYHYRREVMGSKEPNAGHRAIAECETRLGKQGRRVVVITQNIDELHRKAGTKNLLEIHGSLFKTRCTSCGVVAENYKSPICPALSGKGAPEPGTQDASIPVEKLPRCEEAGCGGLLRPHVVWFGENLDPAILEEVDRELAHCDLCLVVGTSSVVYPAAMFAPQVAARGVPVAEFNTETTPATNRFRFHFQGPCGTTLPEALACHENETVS

Row | SMILES | outcome
1 | C[C@@H]1CN([C@H](C)CO)C(=O)c2cc(NC(=O)c3ccncc3)ccc2O[C@@H]1CN(C)C(=O)Nc1ccc2c(c1)OCO2 | inactive
2 | C[C@@H]1CN([C@H](C)CO)S(=O)(=O)c2ccc(C#Cc3ccc(F)cc3)cc2O[C@@H]1CN(C)S(=O)(=O)c1ccc(F)cc1 | inactive
3 | C[C@@H]1CN([C@H](C)CO)C(=O)c2cc(NC(=O)CCCCCC(=O)Nc3ccccc3N)ccc2O[C@@H]1CN(C)Cc1ccc(Cl)c(Cl)c1 | inactive
4 | Cc1ccc(S(=O)(=O)N(C)C[C@H]2OCCCC[C@@H](C)Oc3ccc(NS(=O)(=O)c4ccc(Cl)cc4)cc3C(=O)N([C@@H](C)CO)C[C@@H]2C)cc1 | inactive
5 | Cc1ccc(S(=O)(=O)N(C)C[C@H]2OCCCC[C@H](C)Oc3ccc(NS(=O)(=O)c4ccccc4)cc3C(=O)N([C@H](C)CO)C[C@H]2C)cc1 | inactive
6 | C[C@H]1CN([C@@H](C)CO)C(=O)c2cccc(NC(=O)CCCCCC(=O)Nc3ccccc3N)c2O[C@@H]1CN(C)Cc1ccc(-c2ccccc2)cc1 | inactive
7 | C[C@@H]1CN([C@H](C)CO)S(=O)(=O)c2ccc(C#Cc3ccccc3F)cc2O[C@H]1CN(C)C(=O)c1ccc2c(c1)OCO2 | inactive
8 | COc1ccc(S(=O)(=O)Nc2ccc3c(c2)CC(=O)N([C@@H](C)CO)C[C@@H](C)[C@H](CN(C)Cc2ccc(C(F)(F)F)cc2)O3)cc1 | inactive
9 | C[C@@H]1CN([C@@H](C)CO)C(=O)Cc2cc(NC(=O)Nc3ccc4c(c3)OCO4)ccc2O[C@@H]1CN(C)CC1CCCCC1 | inactive
10 | C[C@H]1CN([C@@H](C)CO)S(=O)(=O)c2ccc(/C=C/c3ccccc3)cc2O[C@H]1CN(C)C(=O)NC1CCCCC1 | inactive
11 | COc1ccc(S(=O)(=O)Nc2ccc3c(c2)C(=O)N([C@H](C)CO)C[C@H](C)[C@H](CN(C)Cc2ccc(C(F)(F)F)cc2)OCCCC[C@H](C)O3)cc1 | inactive
12 | CO[C@H](CN(C)C(=O)c1ccc2c(c1)OCO2)[C@H](C)CN([C@H](C)CO)S(=O)(=O)c1ccccc1 | inactive
13 | Cc1ccc(-c2ccc(C3[C@@H]4CN(S(=O)(=O)c5cccc(C)c5)C[C@H]3N4)cc2)cc1 (stereo partly specified) | inactive
14 | C[C@H]1CN([C@@H](C)CO)C(=O)c2cc(NC(=O)Cc3ccccc3)ccc2O[C@H]1CN(C)Cc1ccc(Oc2ccccc2)cc1 | inactive
15 | C[C@@H]1CCCCO[C@@H](CN(C)C(=O)Nc2ccc(C(F)(F)F)cc2)[C@H](C)CN([C@@H](C)CO)C(=O)c2cc(NS(=O)(=O)c3ccc(Cl)cc3)ccc2O1 | inactive
16 | CCCNC(=O)N1[C@@H]2Cn3c(cccc3=O)[C@H]1[C@@H](C(=O)N1CCC(Cc3ccccc3)CC1)[C@@H]2CO | inactive
17 | C[C@H](CO)N1C[C@H](C)[C@@H](CN(C)C(=O)NC2CCCCC2)Oc2cc(C#Cc3ccc(F)cc3)ccc2S1(=O)=O | inactive
18 | CCC(=O)N1CC2(C1)[C@H](c1ccccc1)[C@H](CO)N2Cc1ccccc1OC | inactive
19 | Cc1ccc(S(=O)(=O)N(C)C[C@@H]2OCCCC[C@H](C)Oc3ccc(NS(=O)(=O)c4ccc(F)cc4)cc3C(=O)N([C@@H](C)CO)C[C@H]2C)cc1 | inactive
20 | Cc1noc(C)c1S(=O)(=O)Nc1ccc2c(c1)C(=O)N([C@H](C)CO)C[C@H](C)[C@@H](CN(C)Cc1ccc(C(F)(F)F)cc1)OCCCC[C@H](C)O2 | inactive
21 | C[C@H](CO)N1C[C@H](C)[C@@H](CN(C)Cc2ccc(C(F)(F)F)cc2)OCCCC[C@H](C)Oc2ccc(NS(=O)(=O)c3ccc(Cl)cc3)cc2C1=O | inactive

Row | SMILES | outcome
22 | CCNC(=O)C[C@H]1CC[C@H]2[C@@H](COC[C@@H](O)CN2C(=O)Nc2ccc(C(F)(F)F)cc2)O1 | inactive
23 | C[C@H](CO)N1C[C@H](C)[C@H](CN(C)S(C)(=O)=O)Oc2c(NC(=O)c3ccncc3)cccc2C1=O | inactive
24 | Cc1ccc(S(=O)(=O)N(C)C[C@H]2OCCCC[C@@H](C)Oc3ccc(NS(=O)(=O)c4ccccc4)cc3C(=O)N([C@@H](C)CO)C[C@@H]2C)cc1 | inactive
25 | C[C@H](CO)N1C[C@H](C)[C@@H](CN(C)S(=O)(=O)c2ccc(F)cc2)Oc2cc(C#Cc3ccc(F)cc3)ccc2S1(=O)=O | inactive
26 | CC1c2nc3ccccc3n2C(CC(=O)NCc2ccc(Cl)cc2)C(=O)N1Cc1ccccc1 (stereo unspecified) | inactive
27 | CC(=O)N1CC(=O)N2[C@@H](CO)[C@H](c3ccc(-c4ccc(C(=O)N(C)C)cc4)cc3)[C@@H]2C1 | inactive
28 | CN(C)Cc1cn(CC[C@@H]2CC[C@H](N)[C@H](CO)O2)nn1 | inactive
29 | C[C@H](CO)N1C[C@H](C)[C@@H](CN(C)Cc2ccc(C(F)(F)F)cc2)OCCCC[C@H](C)Oc2ccc(NS(=O)(=O)c3ccc(F)cc3)cc2C1=O | inactive
30 | O=C(Nc1ccc2c(c1)OCO2)N[C@H]1CC[C@H](CCNC(=O)C2CC2)O[C@@H]1CO | inactive
31 | CC(C)CC#Cc1ccc2c(c1)O[C@H](CN(C)S(=O)(=O)c1cccc(F)c1)[C@H](C)CN([C@H](C)CO)S2(=O)=O | inactive
32 | O=C(C[C@H]1C[C@@H]2c3cc(NC(=O)Nc4ccc(C(F)(F)F)cc4)ccc3O[C@@H]2[C@@H](CO)O1)NCc1ccc2c(c1)OCO2 | inactive
33 | CCCNC(=O)N1C[C@@H](O)COC[C@@H]2O[C@H](CC(=O)N3CCC(Cc4ccccc4)CC3)CC[C@H]21 | inactive
34 | O=C(C[C@@H]1C[C@H]2c3cc(NC(=O)c4ccc5c(c4)OCO5)ccc3O[C@H]2[C@H](CO)O1)NCc1ccc(Oc2ccccc2)cc1 | inactive
35 | C[C@H](CO)N1C[C@H](C)[C@H](CN(C)S(=O)(=O)c2ccc(Cl)cc2)OCc2ccccc2-c2c(n(C)c3ccccc23)C1=O | inactive
36 | CC(C)(C)NC(=O)CSc1nnc(-c2ccco2)n1-c1ccccc1 | inactive
37 | COc1ccc(NC(=O)Nc2ccc3c(c2)C(=O)N([C@@H](C)CO)C[C@@H](C)[C@@H](CN(C)Cc2ccncc2)O3)cc1 | inactive
38 | COc1ccc(S(=O)(=O)N(C)C[C@H]2OCCCC[C@H](C)Oc3ccc(NS(=O)(=O)c4ccc(F)cc4)cc3C(=O)N([C@H](C)CO)C[C@H]2C)cc1 | inactive
39 | CC(C)CC#Cc1ccc2c(c1)O[C@@H](CN(C)C(=O)Nc1ccccc1F)[C@@H](C)CN([C@@H](C)CO)S2(=O)=O | inactive
40 | C[C@@H]1CN([C@H](C)CO)C(=O)c2c(c3ccccc3n2C)-c2ccccc2CO[C@H]1CN(C)S(=O)(=O)c1ccc([N+](=O)[O-])cc1 | inactive
41 | C[C@@H]1CN([C@@H](C)CO)C(=O)c2cccc(NS(=O)(=O)c3cn(C)cn3)c2O[C@H]1CN(C)Cc1ccc(C(F)(F)F)cc1 | inactive
42 | Cc1ccc(CN(C)C[C@@H]2OCc3cnnn3CCCC(=O)N([C@H](C)CO)C[C@@H]2C)cc1 | inactive

Row | SMILES | outcome
43 | Cc1ccc(S(=O)(=O)Nc2ccc3c(c2)C(=O)N([C@@H](C)CO)C[C@H](C)[C@@H](CN(C)C(=O)Nc2ccc(C(F)(F)F)cc2)OCCCC[C@@H](C)O3)cc1 | inactive
44 | Cc1ccc(S(=O)(=O)N(C)C[C@H]2OCCCC[C@@H](C)Oc3ccc(NS(=O)(=O)c4ccccc4)cc3C(=O)N([C@H](C)CO)C[C@H]2C)cc1 | inactive
45 | CC(C)CC#Cc1ccc2c(c1)O[C@@H](CN(C)C(=O)c1cccc(F)c1)[C@H](C)CN([C@@H](C)CO)S2(=O)=O | inactive
46 | O=C1CN(Cc2ccccc2)C[C@@H]2[C@H](c3ccc(-c4ccccc4)cc3)[C@H](CO)N12 | inactive
47 | C[C@@H]1CN([C@@H](C)CO)C(=O)Cc2cc(NS(=O)(=O)c3ccc(F)cc3)ccc2O[C@H]1CN(C)Cc1ccc(C(F)(F)F)cc1 | inactive
48 | C[C@@H](O)C#Cc1ccc([C@@H]2[C@H]3CN(C(=O)c4cccc(F)c4)CCCCN3[C@H]2CO)cc1 | inactive
49 | C[C@@H](O)C#Cc1ccc([C@H]2[C@H](CO)N3CCCCN(CC4CC4)C[C@@H]23)cc1 | inactive
50 | C[C@H](CO)N1C[C@H](C)[C@H](CN(C)S(=O)(=O)c2cccc(F)c2)Oc2ncc(C#CC3CCCCC3)cc2C1=O | inactive
51 | CCCNC(=O)N(C)C[C@@H]1Oc2ncc(Br)cc2C(=O)N([C@H](C)CO)C[C@@H]1C | inactive
52 | C[C@@H]1CN([C@H](C)CO)C(=O)c2cccc(NC(=O)CCCCCC(=O)Nc3ccccc3N)c2O[C@H]1CN(C)Cc1ccc(Oc2ccccc2)cc1 | inactive
53 | COc1ccc(CN(C)C[C@H]2OCCCC[C@@H](C)Oc3ccc(NC(=O)NC4CCCCC4)cc3C(=O)N([C@H](C)CO)C[C@H]2C)cc1 | inactive
54 | COc1ccc(CN(C)C[C@H]2Oc3c(NC(=O)Nc4ccc(F)cc4)cccc3C(=O)N([C@@H](C)CO)C[C@@H]2C)cc1 | inactive
55 | C[C@@H]1CN([C@H](C)CO)C(=O)c2cc(-c3cccc(F)c3)cnc2O[C@@H]1CN(C)C | inactive
56 | C[C@@H]1CN([C@@H](C)CO)C(=O)c2cccc(NC(=O)CCCCCC(=O)Nc3ccccc3N)c2O[C@H]1CN(C)Cc1ccc(-c2ccccc2)cc1 | inactive
57 | C[C@@H]1CN([C@H](C)CO)S(=O)(=O)c2ccc(-c3cccc(F)c3)cc2O[C@@H]1CN(C)S(=O)(=O)c1ccc(F)cc1 | inactive
58 | COc1ccc(S(=O)(=O)Nc2ccc3c(c2)C(=O)N([C@@H](C)CO)C[C@H](C)[C@H](CN(C)Cc2ccc(C(F)(F)F)cc2)OCCCC[C@@H](C)O3)cc1 | inactive
59 | CC(C)C#Cc1cnc2c(c1)C(=O)N([C@@H](C)CO)C[C@H](C)[C@@H](CN(C)C(=O)CN1CCOCC1)O2 | inactive
60 | CCOC(=O)N(C)C[C@H]1OCc2ccccc2-c2ccccc2C(=O)N([C@H](C)CO)C[C@@H]1C | inactive
61 | C[C@@H]1CN([C@@H](C)CO)S(=O)(=O)c2ccc(C#CC(C)(C)O)cc2O[C@@H]1CN(C)Cc1ccc(-c2ccccc2)cc1 | inactive
